Data from PubChem BioAssay AID1159580 (chemical genetic matrix, 2015).
Screen size: about 5,500 compounds; about 2,000 (36%) were called active. Another 18% or so got no clear call; they are omitted. Rule as the data show it: active = normalized growth mostly below about 0.91 (no sharp cut-off); inconclusive = no clear call, values can overlap the other calls; inactive = mostly above about 0.92. Some of the results follow.

Assay: chemical genetic growth profiling, strain panel (AID 1159580);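 also: tested at 20 µM; growth read once vehicle control cultures reached saturation at 30 °C; 1 = growth at the plate median or of vehicle wells; lower values mean less growth of the strain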
Conditions: S. cerevisiae deletion strains, growth OD
[1] = locus YAR019C, strain CDC15, hits give low values
[2] = locus YBL105C, strain PKC1, hits give low values
[3] = locus YBR135W, strain CKS1, hits give low values
[4] = locus YBR136W, strain MEC1, hits give low values
[5] = locus YBR160W, strain CDC28, hits give low values
[6] = locus YDL017W, strain CDC7, hits give low values
[7] = locus YDL028C, strain MPS1, hits give low values
[8] = locus YDL101C, strain DUN1, hits give low values
[9] = locus YDL108W, strain KIN28, hits give low values
[10] = locus YDL132W, strain cdc53, hits give low values
[11] = locus YDL214C, strain PRR2, hits give low values
[12] = locus YDR052C, strain DBF4, hits give low values
[13] = locus YDR054C, strain cdc34, hits give low values
[14] = locus YDR226W, strain ADK1, hits give low values
[15] = locus YDR477W, strain SNF1, hits give low values
[16] = locus YER123W, strain YCK3, hits give low values
[17] = locus YER133W, strain GLC7, hits give low values
[18] = locus YFL009W, strain cdc4, hits give low values
[19] = locus YFL029C, strain CAK1, hits give low values
[20] = locus YFR003C, strain YPI1, hits give low values
[21] = locus YFR019W, strain FAB1, hits give low values
[22] = locus YFR028C, strain CDC14, hits give low values
[23] = locus YGR040W, strain KSS1, hits give low values
[24] = locus YGR052W, strain FMP48, hits give low values
[25] = locus YGR092W, strain DBF2, hits give low values
[26] = locus YHR030C, strain SLT2, hits give low values
[27] = locus YHR079C, strain IRE1, hits give low values
[28] = locus YHR082C, strain KSP1, hits give low values
[29] = locus YHR205W, strain SCH9, hits give low values
[30] = locus YIL147C, strain SLN1, hits give low values
[31] = locus YJL095W, strain BCK1, hits give low values
[32] = locus YJL128C, strain PBS2, hits give low values
[33] = locus YJL157C, strain FAR1, hits give low values
[34] = locus YJR016C, strain ILV3, hits give low values
[35] = locus YJR066W, strain TOR1 (second series), hits give low values
[36] = locus YJR066W, strain TOR1, hits give low values
[37] = locus YKL048C, strain ELM1, hits give low values
[38] = locus YKL067W, strain YNK1, hits give low values
[39] = locus YKL101W, strain HSL1, hits give low values
[40] = locus YKL193C, strain SDS22, hits give low values
[41] = locus YKL203C, strain TOR2, hits give low values
[42] = locus YLR113W, strain HOG1, hits give low values
[43] = locus YLR133W, strain CKI1, hits give low values
[44] = locus YLR403W, strain SFP1, hits give low values
[45] = locus YML070W, strain DAK1, hits give low values
[46] = locus YMR001C, strain CDC5, hits give low values
[47] = locus YMR205C, strain PFK2 (second series), hits give low values
[48] = locus YMR277W, strain FCP1, hits give low values
[49] = locus YNL006W, strain LST8, hits give low values
[50] = locus YNL020C, strain ARK1, hits give low values
[51] = locus YNL161W, strain CBK1, hits give low values
[52] = locus YNL183C, strain NPR1, hits give low values
[53] = locus YNL207W, strain RIO2, hits give low values
[54] = locus YNL222W, strain SSU72, hits give low values
[55] = locus YNL307C, strain MCK1 (second series), hits give low values
[56] = locus YOL078W, strain AVO1, hits give low values
[57] = locus YOL136C, strain PFK27, hits give low values
[58] = locus YOR061W, strain CKA2, hits give low values
[59] = locus YOR119C, strain RIO1, hits give low values
[60] = locus YOR231W, strain MKK1, hits give low values
[61] = locus YOR329C, strain SCD5, hits give low values
[62] = locus YPL031C, strain PHO85, hits give low values
[63] = locus YPL153C, strain RAD53, hits give low values
[64] = locus YPL204W, strain HRR25, hits give low values
[65] = locus YPL209C, strain IPL1, hits give low values
[66] = locus YPL256C, strain CLN2, hits give low values
[67] = locus YPR025C, strain CCL1, hits give low values
[68] = locus YPR106W, strain ISR1, hits give low values
[69] = locus YPR111W, strain DBF20, hits give low values
[70] = strain NNK1, hits give low values
[71] = strain TSCII, hits give low values

Measured: normalized growth

COc1cc(C2SCCS2)cc(Br)c1OC(=O)NC(=O)c1c(Cl)cccc1Cl
active: [26] 1.15 [resistant]
inactive: [1] 0.965 | [2] 0.955 | [3] 0.968 | [4] 0.954 | [5] 0.956 | [6] 0.958 | [7] 0.962 | [8] 0.952 | [9] 0.953 | [10] 0.962 | [11] 0.953 | [12] 0.966 | [13] 0.955 | [14] 0.937 | [15] 0.939 | [16] 0.936 | [17] 0.936 | [18] 0.956 | [19] 0.974 | [20] 0.948 | [21] 0.966 | [22] 0.968 | [23] 0.936 | [24] 0.988 | [25] 0.919 | [27] 0.985 | [28] 1.06 | [29] 0.987 | [30] 0.963 | [31] 0.958 | [32] 0.916 | [33] 0.909 | [34] 0.966 | [35] 0.926 | [36] 1.02 | [37] 0.951 | [38] 0.943 | [39] 0.957 | [40] 0.974 | [41] 0.974 | [42] 1 | [43] 0.942 | [44] 0.905 | [45] 0.962 | [46] 0.962 | [47] 0.954 | [48] 0.966 | [49] 0.967 | [50] 0.942 | [51] 0.951 | [52] 0.997 | [53] 0.964 | [54] 0.975 | [55] 0.937 | [56] 0.96 | [57] 0.937 | [58] 0.934 | [59] 0.994 | [60] 0.993 | [61] 0.956 | [62] 0.905 | [63] 0.941 | [64] 0.876 | [65] 0.963 | [66] 1.07 | [67] 0.966 | [68] 0.957 | [69] 0.933 | [70] 0.957 | [71] 0.958

COC(=O)c1cc([N+](=O)[O-])ccc1S(=O)(=O)Cc1ccc(Cl)cc1
inactive: [1] 0.971 | [2] 0.983 | [3] 0.991 | [4] 0.967 | [5] 0.998 | [6] 0.985 | [7] 0.98 | [8] 0.987 | [9] 0.988 | [10] 0.991 | [11] 0.952 | [12] 0.996 | [13] 0.983 | [14] 0.985 | [15] 0.948 | [16] 0.955 | [17] 0.956 | [18] 0.99 | [19] 0.974 | [20] 0.992 | [21] 0.974 | [22] 0.981 | [23] 0.941 | [24] 1.04 | [25] 0.946 | [26] 0.937 | [27] 0.97 | [28] 0.995 | [29] 0.98 | [30] 0.981 | [31] 0.966 | [32] 0.967 | [33] 0.964 | [34] 0.993 | [35] 0.88 | [36] 0.965 | [37] 0.976 | [38] 0.956 | [39] 0.949 | [40] 0.984 | [41] 1 | [42] 0.957 | [43] 0.951 | [44] 0.957 | [45] 0.958 | [46] 0.984 | [47] 0.957 | [48] 0.992 | [49] 0.996 | [50] 0.96 | [51] 0.988 | [52] 0.97 | [53] 0.98 | [54] 0.988 | [55] 0.976 | [56] 0.991 | [57] 0.952 | [58] 0.948 | [59] 0.973 | [60] 0.98 | [61] 0.984 | [62] 0.955 | [63] 0.951 | [64] 0.95 | [65] 0.983 | [66] 0.945 | [67] 0.987 | [68] 0.985 | [69] 0.984 | [70] 0.982 | [71] 0.981
